Source: PubChem
TDP1 cell noCPT: qHTS for Inhibitors of human tyrosyl-DNA phosphodiesterase 1 (TDP1): qHTS in cells in absence of CPT. Potency, µM (highest dose often 46.2 µM), for the others: top-dose activity change, negative = growth inhibition, most hits filed as inhibitors. hit rate 15% among 420,000. DT40 Tdp1-/- hTDP1 cells, no CPT, ATP luminescence, 48 h. AID 686978, 2013; also: potency is read from the fitted curve at half-maximal effect; nearly all actives have a fitted effect of over 55% in size
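Chicken DT40 Tdp1-/- cells complemented with human TDP1, screened without camptothecin (DMSO vehicle only), 400 cells/well. Compounds pin-transferred, cells incubated at 37 °C for at least 48 hr. Growth read as ATP-dependent luminescence (CellTiter-Glo, 30 min at RT).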
IL1B secr inh: blocks inflammasome-driven IL-1 beta release | THP-1 LPS/ATP IL-1B secretion, AlphaLISA, 16 h; stronger effect = lower value | activity change, % at 57.5 µM | hit rate 4.7% among 360,000 | AID 743279; in the data active = activity change below about -50%; inconclusive = mostly about -30% to -49%
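Secreted IL-1B measured by AlphaLISA bead assay after 16 h compound exposure of THP-1 cells; compounds (final up to 57.5 uM) added 1 h before LPS (250 ng/mL) and ATP (1.25 mM) stimulation; lower signal means less secretion.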
CtBP-E1A blk: CtBP/E1A binding inhibition. AlphaScreen GST-E1A/His-CtBP binding, 1536-well; stronger effect = lower value. activity change, % (concentration not given with the values). hit rate 0.49% among 340,000. AID 651724; in the data active = activity change below about -65%; inconclusive = mostly about -30% to -63%
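AlphaScreen with 125 nM GST-E1A and 125 nM His-CtBP (5X stocks) in Tris pH 8.0, 300 mM NaCl, BSA, Tween 20, TCEP. Compounds preincubated 2 h at 37 deg C, then glutathione donor/nickel acceptor beads added for 1 h at 37 deg C in dark.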
TDP1 cell CPT: DT40-hTDP1 cell growth loss with CPT; chicken DT40 Tdp1-/-;hTDP1 cells + 20 nM CPT, ATP luminescence, 48 h; Potency, µM (top dose mostly 46.2 µM), for the others: top-dose activity change, negative = growth inhibition, usual class: inhibitors; hit rate 12% among 420,000; also: potency is read from the fitted curve at half-maximal effect; nearly all actives have a fitted effect of over 55% in size
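Chicken DT40 Tdp1-/- cells complemented with human TDP1, 400 cells/well, exposed to compounds plus 20 nM camptothecin for at least 48 h at 37 C; viability read as ATP content by CellTiter-Glo luminescence.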
TDP1 block: inhibitors of human tyrosyl-DNA phosphodiesterase TDP1; recombinant TDP1, AlphaScreen DNA substrate cleavage; Potency, µM (top dose mostly 130 µM), without a hit: at the top dose activity change, negative = inhibition, hits mostly inhibitors; hit rate 0.28% among 350,000; also: potency is read from the fitted curve at half-maximal effect; nearly all actives have a fitted effect of over 40% in size
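Recombinant human Tdp1 (E. coli-expressed, 1 nM final) preincubated with compounds 15 min at room temperature, then 5'-biotin/3'-phosphotyrosine-FITC DNA substrate (15 nM final) added for 5 min. AlphaScreen beads (10 ug/ml final) added 10 min; cleavage lowers signal.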
Six1-Eya2 blk: inhibitors of human Six1/Eya2 interaction. AlphaScreen GST-Six1/His-Eya2 binding, biochemical; stronger effect = lower value. Q15475+O00167. AID 651725. hit rate 0.56% among 360,000. activity change, % (test concentration not listed); in the data active = activity change below about -65%; inconclusive = mostly about -30% to -63%
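AlphaScreen with GST-Six1 and His-Eya2 (5X mix: 250 nM and 500 nM), glutathione donor and nickel acceptor beads; buffer 50 mM Tris pH 8.0, 300 mM NaCl, 1 mM TCEP; 1 h at 37 C in the dark.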
* hit, by the source's call; ? = inconclusive; · = not tested or not shown. Sampled rows, rich in hits. Any-hit rate of the full collection: about 18%. Unless noted, calls follow the shape of the dose curve; as a rule, active = well fitted curve in the direction sought with a large enough effect; inconclusive = small, poorly fitted or top-dose-only effect, or another doubt; inactive = no such curve, though single readings can be large; an effect the other way counts as inactive or inconclusive. % is scaled to controls: 0 for no effect and ±100 for the full control effect.

SMILES	TDP1 cell noCPT	IL1B secr inh	CtBP-E1A blk	TDP1 cell CPT	TDP1 block	Six1-Eya2 blk
COc1ccc(CCN=C(N)NS(=O)(=O)c2ccc(C)cc2)cc1	?	-7	5	-24%	5%	1
Cc1c(C(=O)NCCc2ccccn2)cnn1-c1nccc(-c2cccs2)n1	-17%	·	·	-12%	·	·
COCc1ccc(-c2c(-c3cc(OC)cc(OC)c3)oc(=O)c3cc(OC)c(OC)cc23)cc1	21µM*	0	-5	16µM*	1%	-6
CCOC(=O)C(=CNc1cc(Cl)c(-c2ccco2)c(Cl)c1)C(=O)OCC	12µM*	-7	·	18µM*	·	7
Cc1ccc(NC(=O)CCC(=O)N2CCSc3ccccc32)cc1Cl	?	·	·	16µM*	5%	·
COc1cc(CN2CCC(n3nccc3NC(=O)C3CCOC3)CC2)ccc1F (configuration not stated)	-3%	0	-7	-2%	4%	1
CC(=O)Nc1ncc(Cc2cccc(Cl)c2)s1	-8%	77	1	-8%	5%	-2
CCOC(=O)c1sc2ncnc(N3CCN(CC)CC3)c2c1C	?	2	4	15%	-1%	-3
CNC(=O)c1nnsc1S(=O)c1ccc(Cl)cc1 (configuration not stated)	0.65µM*	-105*	-3	0.41µM*	0%	-1
Cn1nc(C(C)(C)C)cc1C(=O)N1CCCCC1c1cc(C(=O)N2CCOCC2)no1 (configuration not stated)	?	11	-1	?	·	1
CC(C)c1ccc(NC(=O)c2ccc(F)c(S(=O)(=O)N3CCCCCC3)c2)cc1	?	·	·	?	0%	·
COc1ccccc1N1CCN(CCCNC(=O)Cn2ncc3c([nH]c4ccccc43)c2=O)CC1	21µM*	-27	-19	?	1%	4
Cc1ccc(-c2nn3c(-c4cccc(Cl)c4)nnc3s2)cc1	·	·	·	·	0%	·
CC(C)c1cc(-c2nc(-c3ccc(Cl)cc3)no2)n[nH]1	21µM*	·	·	21µM*	0%	·
COc1cc(CNCCSc2nnnn2C)ccc1OCc1ccccc1C	?	·	·	16µM*	2%	·
CSc1nn(Cc2ccccc2C)c(NC(C)=O)c1S(=O)(=O)c1ccc(C)cc1	15µM*	·	·	?	0%	·
C=C(C)COc1ccc(-c2n[nH]c(C)c2-c2ccc(Br)cc2)c(O)c1	?	-92*	1	18µM*	1%	-3
CC(C)c1cccc(-c2csc(C(C)(O)c3ccc(F)c(F)c3)n2)c1 (configuration not stated)	?	?	2	?	·	21
CCC(=O)c1ccc(OCC(=O)O)cc1	10%	6	4	-3%	1%	6
O=C(Cn1ncc2c3ccccc3n(Cc3cccc(Cl)c3)c2c1=O)NCCCc1ccccc1	-18%	·	·	3%	0%	·
CCOc1ccc(CN(C)CC(=O)Nc2cccc(C)c2)cc1OC	9.2µM*	10	-13	21µM*	3%	3
CCc1ccc(C(=O)COC(=O)C(Cc2c[nH]c3ccccc23)NC(=O)c2ccc(CC)cc2)cc1 (configuration not stated)	?	·	·	?	2%	·
